An excerpt weighted towards active compounds, which were near 13% of everything screened.
CHX counter = counter-screen for Shiga toxin inhibitors: cycloheximide protein synthesis inhibition; cell reporter, cycloheximide protein synthesis inhibition counterscreen; max response, %; hit rate 12% among 300,000; in the data active means max response mostly above about 13%, no sharp cut-off; inactive means mostly below about 14%; further: read at 38.3 µM for the half of the compounds with a filed dose; 0% is about no effect
FMDV inh = blocks foot and mouth disease virus; hit rate 1.2% among 410,000; AID 1159524; Potency, µM (titrated, usually from 57.9 µM), for the others: at the highest dose activity change, negative = inhibition, actives largely listed as inhibitors; FMDV antiviral cell-based qHTS; calls by dose curve; tested in HEK293T cells; further: read-out not given here; potency means the concentration at half of the fitted maximal effect; on the % scale 0 is the no-effect control and ±100 the full control effect; nearly all actives have a fitted effect of over 45% in size
HCV inhibitor = blocks hepatitis C virus; Huh7.5.1 HCVcc-Cre infection, luciferase reporter, 44 h; Potency, µM (highest dose often 41.8 µM), without a hit: top-dose activity change, negative = inhibition, usual class: inhibitors; AID 651820; hit rate 3.4% among 340,000; active means well fitted inhibition curve with a large enough effect; inconclusive means small, poorly fitted or top-dose-only effect, or another doubt; inactive means no such curve, though single readings can be large or run the other way; further: potency means the concentration at half of the fitted maximal effect; on the % scale 0 is the no-effect control and ±100 the full control effect
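Infectious HCV cell culture screen: compound-treated cells (1,000/well, pre-plated 4 h) are infected with HCVcc-Cre at roughly 0.5 moi and grown 44 h. Infection is quantified by luciferase signal after 15 min substrate incubation at room temperature.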
Lassa entry inh = Lassa virus entry inhibition; Lassa virus pseudotype entry inhibition, cell reporter; Potency, µM (top dose mostly 37.9 µM), inactives show at the highest dose activity change, negative = inhibition, actives largely listed as inhibitors; hit rate 1.2% among 300,000; calls by dose curve; tested in HEK293 cells; further: potency means the concentration at half of the fitted maximal effect; on the % scale 0 is the no-effect control and ±100 the full control effect; nearly all actives have a fitted effect of over 50% in size
Shiga inhibitor = Shiga toxin inhibition; AID 2315; inhibition, % at 38.7 µM; Vero cells, Shiga toxin protein synthesis inhibition reporter; hit rate 9.2% among 290,000; in the data active means inhibition mostly above about 28%, no sharp cut-off; inactive means mostly below about 43%; further: 0% is about no effect
MARV entry inh = inhibitors of Marburg virus binding or cell entry; Marburg virus pseudotyped entry inhibition, cell reporter; Potency, µM (titrated, usually from 37.8 µM), without a hit: at the top dose activity change, negative = inhibition, hits mostly inhibitors; hit rate 1.8% among 300,000; calls by dose curve; tested in HEK293 cells; further: potency means the concentration at half of the fitted maximal effect; on the % scale 0 is the no-effect control and ±100 the full control effect
An asterisk follows results filed as active; i = inactive; ? = inconclusive; / = no result shown; ! = not active in a repeat; [ ] = remark or other dose.

SMILES	CHX counter	FMDV inh	HCV inhibitor	Lassa entry inh	Shiga inhibitor	MARV entry inh
COc1ccc(C(=O)OCc2csc(C)n2)c(O)c1	42*	62%	-8%	14%	61*	29%
O=C(NC1CC1)c1ccc2c(c1)ncn2C1CCCC1	33*	61%	3%	21%	69*	11%
Cc1ccc2nc(CCl)[n+]([O-])c(-c3ccccc3)c2c1	2	28µM*	?	18%[46.1 µM]	-1	-8%[46.1 µM]
CCCCCC(=O)O/N=C(\C)c1ccn(S(=O)(=O)c2ccccc2)c1	-2	-6%	30%	21%	-3	9%
CCOC(=O)N1CCN(c2nc(-c3ccc(F)cc3)cs2)CC1	23*	10%	?	?	48*	?
CCc1nn2c(=O)cc(COc3ccc(/C=C4\C(=N)N5N=C(C)SC5=NC4=O)cc3)nc2s1	-5	-1%	-3%	/	22	/
CC1CCCCN1C(=O)COC(=O)c1cc(Cl)c2c(c1)OCO2 (stereo not given)	/	20%	?	5%	/	28%
CCN1C=C(Cc2ccc(OC)cc2)C2=C(C1)C(c1ccc(OC)cc1)C(C#N)=C(N)O2 (stereo not given)	-3	?	?	?	-13	?
COc1ccc(/C=N/NC(=O)c2ccc(NC(C)=O)cc2)cc1COc1ccc(F)cc1F	-6	?	-16%	/	-6	/
CC1Oc2ccccc2N(CC(=O)Nc2ccc3c(c2)OCCO3)C1=O (stereo not given)	44*	1%	?	25%	90	12%
CCOc1ccc2nc(N3CCC(C(=O)NC4CCCCC4)CC3)sc2c1	14	1%	-6%	/	16	/
COc1ccc([C@]23Cc4cc(C#N)ccc4C(O2)c2c(c4ccc(OC)cc4oc2=O)O3)cc1	-3	/	/	/	i	?
CC(C)(C)NC(=S)NNC(=O)c1ccc2ncccc2c1	21*	16%	-5%	21%[46.1 µM]	47*	?
Clc1ccccc1OCc1nc(-c2ccncc2)no1	49*	37%	?	-20%	86*	?
COc1ccc(C2=CC(c3ccc(N(C)C)cc3)n3nnnc3N2)cc1 (stereo not given)	/	0%	/	-2%[46.1 µM]	/	/
Cc1nn(-c2cccc(Cl)c2)c2nc(C(F)(F)F)[nH]c(=O)c12	-2	?	15%	16%	10	10µM*
CSCC(=O)NC1CCCc2c1cnn2-c1cc(F)cc(F)c1 (stereo not given)	14*	39%	-26%	/	14	/
CCOc1ccc(-n2c(SCC(=O)Nc3ccc4c(c3)OCO4)nc3c(c2=O)SCC3)cc1	-3	-21%	2%	/	-8	/
COc1cccc(CNc2nc3nc(C)cc(C)n3n2)c1	11*	40%	5%	5%	66	?
CCN(CC)S(=O)(=O)c1cccc(-c2nnc(SCCCC(=O)c3ccc(F)cc3)o2)c1	-2	?	?	?	13	21µM*!
Cc1cc(O)c2c(C)c(CC(=O)N3CCN(C(=O)C4COc5ccccc5O4)CC3)c(=O)oc2c1 (stereo not given)	-3	-16%	?	/	4	/
CCOc1ccc(NC(=O)c2ccccc2OC)cc1	40*	80%	6%	-10%	68	2%
Cc1ccc(CC(CC(=O)Nc2cccc(C(F)(F)F)c2)C(=O)O)cc1 (stereo not given)	-2	52%	4%	/	-12	/
COc1cccc(-c2cc(=O)c3cc(NC(=O)c4ccccc4)ccc3[nH]2)c1	9	-20%	?	?	-7	-33%
Cc1ccc2nc(SCC(=O)N3CCCC3)[nH]c2c1	22*	9%	9%	?	92	-3%
SMILES	CHX counter	FMDV inh	HCV inhibitor	Lassa entry inh	Shiga inhibitor	MARV entry inh
N#Cc1c(-c2ccc(F)cc2)nc2n(c1=O)CCS2	-4	1%	22µM*	-6%	-14	-7%
Cc1nc2ccccc2nc(=O)c1NNc1ccccc1	20*	12%	?	10%	23*	?
COc1cc(/C=N/Nc2ccc(Cl)cc2)ccc1OC(=O)c1cccs1	16*	16%	-1%	11%	14	3%
CC1=CC(Cc2ccccc2)N(C)C(C(N)=O)C1 (stereo not given)	/	-24%	/	/	/	/
O=C(CCC1CCCCC1)Nc1cc(Cl)ccc1N1CCOCC1	/	-24%	?	?	/	?
COc1ccc(-c2noc(CCC(=O)Nc3cc(Cl)c(OC)cc3OC)n2)cc1	41*	-21%	4µM*	-4%	46*	?
CCCC(=O)N1CCC1(C)C(=O)NS(=O)(=O)c1ccc(F)cc1F (stereo not given)	/	-16%	/	/	/	/
CN(C)Cc1ccccc1-c1cncnc1Nc1ccncc1	/	-12%	/	/	/	/
O=C(CCl)Nc1cc(SCC(O)CO)cc([N+](=O)[O-])c1 (stereo not given)	-7	14µM*	1.6µM*	?	-19	?
CC1CCC2C(C)C(=O)OC3O[C@]4(C)CCC1[C@@]32OO4 (stereo not given in full)	10	-14%	/	/	-5	/
O=C(c1cc(COc2cccc(C(F)(F)F)c2)on1)N1C[C@H]2CC[C@H]1C2	30*	1%	-21%	-9%	80*	?
O=C(Nc1nnc(-c2ccccc2Cl)o1)c1cc2cc([N+](=O)[O-])ccc2s1	-2	/	-1%	4%	-5	13%
CCC(=O)c1ccc(N2CCCCCC2)c(F)c1	35*	45%	-12%	?	54*	17%
CCOC(=O)N1CCN(C(=O)CCCn2nc(C)c3sc4ccccc4c3c2=O)CC1	13	?	-4%	-17%	68*	3%
O=C(Nc1cccc2cccnc12)c1cccs1	37*	/	/	/	79	/
Oc1ccc(Nc2nc(-c3cccs3)cs2)cc1	-3	30%	?	14%	20	?
O=C(Nc1cccc(C(=O)O)c1)Nc1cccc2ccccc12	21*	-6%	10%	?	29	?
Cc1cc(Cl)ccc1OCC(=O)OCC(=O)Nc1ccc(Cl)cn1	/	-4%	/	/	/	/
CCOC(=O)CNC(=O)N1CCC(CCC(=O)N(C)Cc2ccccc2)CC1	-1	-4%	36%	3%[46.1 µM]	-8	12%[46.1 µM]
COCCn1c(C)cc(C(=O)CSc2nnc(C)s2)c1C	-4	7.9µM*	-14%	?	-10	?
Cc1c(NC2=C(Cl)C(=O)N(c3ccccc3)C2=O)c(=O)n(-c2ccccc2)n1C	8	27%	18%	?	2	-21%
COc1cc(C)c(Cl)cc1S(=O)(=O)N(C)C	1	3%	17%	0%	-7	-1%[46.1 µM]
CC1=CC2=NC(=O)/C(=C\c3cn(C)c4ccccc34)C(=N)N2O1	-5	19%	?	3%[46.1 µM]	-20	-4%[46.1 µM]
COc1cc(/C=C/c2nc(N)nc(-c3ccccc3O)n2)cc(OC)c1OC	-1	?	-3%	-27%	5	-1%
CCOc1ccc(OCC(=O)N2CCOCC2)cc1	14	7%	9%	0%	25	9%[46.1 µM]

Compound activity from PubChem.
